DAX1 inh-1 = DAX1 (NR0B1) inhibition, primary screen | HEK293T StAR-luciferase reporter, SF-1/DAX-1 repression relief | inhibition, % at 6.8 µM | 370,000 tested, 1.1% active;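 active = inhibition above the mean over all tested compounds plus 3 SD, cut at about 3.6% in these data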;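 also: 0% = DAX-1 cells with DMSO and 100% = cells lacking DAX-1 with DMSO; higher inhibition means more luminescence from relief of DAX-1 repression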
hcDAF12 agonist = activators of H. contortus DAF-12 nuclear receptor; HEK293 hcDAF-12 lit1-tk-luc reporter, luminescence; 0% DMSO, 100% Δ7-dafachronic acid; activation, % at 6.8 µM; 370,000 tested, 1.4% active;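 active = activation above the mean of all tested compounds plus 3 SD, cut at about 5.5% in these data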;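 also: 100% = response to 3 µM Δ7-dafachronic acid high control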
hgDAF-12 ag = hgDAF-12 agonism, primary luciferase screen; HEK293 GAL4-hgDAF12 UAS-luciferase reporter, agonist luminescence; normalized to butyrate control; 370,000 tested, 1.8% active; activation, % at 6.8 µM; AID 687014;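 active = activation above a cutoff set at the mean of all screened compounds plus 3 SD, cut at about 10% in these data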;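 also: 0% = DMSO wells and 100% = sodium butyrate wells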
DAX1 inh-2 = inhibitors of human orphan nuclear receptor DAX1 (NR0B1) | P51843 | HEK293 Gal4-DAX1 luciferase reporter, luminescence | inhibition, % at 6.75 µM | 340,000 tested, 0.99% active | AID 504766;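 active = inhibition above the mean over all tested compounds plus 3 SD, cut at about 4.2% in these data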;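 also: 0% = DAX1-transfected cells with DMSO and 100% = empty-vector control cells with DMSO; inhibition shows as a rise in luminescence from relieved DAX1 repression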
Target sequence (P51843 207-470 limits assumed): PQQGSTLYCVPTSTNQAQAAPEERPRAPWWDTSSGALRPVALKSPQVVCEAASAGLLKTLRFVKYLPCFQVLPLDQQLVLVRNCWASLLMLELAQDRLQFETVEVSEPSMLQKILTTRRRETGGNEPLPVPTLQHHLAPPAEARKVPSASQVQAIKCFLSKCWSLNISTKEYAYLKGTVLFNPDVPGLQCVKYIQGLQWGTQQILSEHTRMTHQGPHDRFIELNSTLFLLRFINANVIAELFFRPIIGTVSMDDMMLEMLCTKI
ssDAF-12 act = S. stercoralis DAF-12 activation, primary screen; HEK293 ssDAF-12/GRIP1 lit1-tk-luc reporter, luminescence; % of 3 µM dafachronic acid response; activation, % at 6.8 µM; 370,000 tested, 1% active; AID 652126;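 active = activation above the mean over all tested compounds plus 3 SD, cut at about 0.9% in these data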;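 also: 0% = DMSO-only wells and 100% = 3 µM delta7-dafachronic acid wells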
LXRb hcDAF ctr = counter-screen for hcDAF-12 agonists: agonists of human LXR-beta; activation, % at 6.8 µM; 3,400 tested, under 10 active; shares compounds with hcDAF12 agonist; HEK293 Gal4-LXR tk-luc reporter, luminescence, 24 h; normalized: DMSO 0%, positive control 100%;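 active = mean percent activation of the reporter above a cutoff set as the average over tested compounds plus their standard deviation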
Target sequence (P55055 whole entry, looked up, the tested form may be a part): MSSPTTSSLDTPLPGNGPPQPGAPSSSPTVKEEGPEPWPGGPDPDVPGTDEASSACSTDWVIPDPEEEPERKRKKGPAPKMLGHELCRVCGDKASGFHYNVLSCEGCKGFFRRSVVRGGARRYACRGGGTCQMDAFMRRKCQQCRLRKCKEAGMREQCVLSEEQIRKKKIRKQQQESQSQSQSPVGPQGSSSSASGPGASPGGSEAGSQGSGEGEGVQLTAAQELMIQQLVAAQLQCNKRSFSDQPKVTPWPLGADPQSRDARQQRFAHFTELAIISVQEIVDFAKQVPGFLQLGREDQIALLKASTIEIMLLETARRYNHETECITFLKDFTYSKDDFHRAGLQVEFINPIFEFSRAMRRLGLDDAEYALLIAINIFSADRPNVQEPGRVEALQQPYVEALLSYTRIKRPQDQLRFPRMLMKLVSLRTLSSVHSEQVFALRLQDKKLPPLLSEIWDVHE
hcDAF12 ag = confirmation of H. contortus DAF-12 agonists; 3,400 tested, 61% active; shares compounds with hcDAF12 agonist; HEK293 hcDAF-12 lit1-tk-luc reporter, luminescence; % of Δ7-dafachronic acid response; activation, % at 6.8 µM;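 active = mean activation across triplicate tests above the threshold derived from the earlier primary screen, cut at about 5.5% in these data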;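 also: 0% = DMSO only wells and 100% = 3 µM Δ7-dafachronic acid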
* hit, by the source's call. This is a sample that favours compounds with a hit; in the whole collection about 4.1% have one here.

COc1ccc(Cl)cc1C(=O)Nc1ccc2c(c1)OCO2 was read as DAX1 inh-1 2.9, hcDAF12 agonist 7.3*, hgDAF-12 ag 8.2, DAX1 inh-2 1.1, ssDAF-12 act 1.5*, LXRb hcDAF ctr 0.5 and hcDAF12 ag 10.2*.
Cc1cc2ccccn2c1C(=O)Nc1ccc(Cl)cc1 was read as DAX1 inh-1 1.1, hcDAF12 agonist 8.8*, hgDAF-12 ag 10.2, DAX1 inh-2 3.4, ssDAF-12 act 0.3, LXRb hcDAF ctr 0.5 and hcDAF12 ag 9.4*.
`Clc1ncccc1-c1nnn(-c2ccccc2)n1` gave DAX1 inh-1 2.4, hcDAF12 agonist 6.8*, hgDAF-12 ag 13.1*, DAX1 inh-2 0.6, ssDAF-12 act 0.3, LXRb hcDAF ctr 1.5 and hcDAF12 ag 7.0*.
`COc1cc2c(cc1OC)[C@@H](NC(=O)c1ccncc1)[C@H](C)[C@H]2c1ccccc1` gave DAX1 inh-1 0.0, hcDAF12 agonist -0.5, hgDAF-12 ag -1.2 and ssDAF-12 act -1.6.
Screening Cc1ccccc1NC(=O)N(C)[C@H]1C[C@H]2c3[nH]c4c(-c5ccccc5)cccc4c3CCN2C(=O)[C@H]1[C@H](C)O returned DAX1 inh-1 -0.8, hcDAF12 agonist 0.3, hgDAF-12 ag 2.4 and ssDAF-12 act 0.2.
Cc1c(C2Nc3ccccc3C2C)[nH]c2ccccc12 (configuration not stated) was read as DAX1 inh-1 -0.7, hcDAF12 agonist 4.5, hgDAF-12 ag -4.1 and ssDAF-12 act 0.6.
`CCN(CC(=O)Nc1ccc2c(c1)OCCO2)C(=O)/C=C/c1cccc(OC)c1OC` gave DAX1 inh-1 2.3, hcDAF12 agonist 0.9, hgDAF-12 ag 5.5, DAX1 inh-2 2.5 and ssDAF-12 act -0.4.
Screening O=C(c1ccco1)N1N=C(c2ccc(Br)cc2)CC1(O)C(F)(F)F (configuration not stated) returned DAX1 inh-1 -0.7, hcDAF12 agonist -2.0, hgDAF-12 ag -1.4, DAX1 inh-2 0.3 and ssDAF-12 act -1.1.
For Cc1cc(/C=C(\C#N)C(=O)NCCc2c[nH]c3ccccc23)c(C)n1C the results were DAX1 inh-1 -0.8, hcDAF12 agonist -3.0, hgDAF-12 ag -2.2, DAX1 inh-2 -0.9 and ssDAF-12 act -1.5.
Oc1ccccc1-c1cc(-c2ccccc2)n[nH]1 was read as DAX1 inh-1 3.7*, hcDAF12 agonist 19.3*, hgDAF-12 ag 19.0*, DAX1 inh-2 5.9*, ssDAF-12 act 4.5*, LXRb hcDAF ctr 1.8 and hcDAF12 ag 20.8*.
For COc1cc(/C=C/c2nc3ccccc3c(=O)[nH]2)ccc1OC(F)F the results were DAX1 inh-1 0.9, hcDAF12 agonist 1.9, hgDAF-12 ag 5.8, DAX1 inh-2 3.8 and ssDAF-12 act -0.8.
`O=C(C1=NN[C@@H]2C(=O)N(c3cccc(F)c3)C(=O)[C@H]12)c1ccc2ccccc2n1` gave DAX1 inh-1 1.8, hcDAF12 agonist 9.0*, hgDAF-12 ag 2.8, DAX1 inh-2 0.3, ssDAF-12 act 0.7, LXRb hcDAF ctr -0.2 and hcDAF12 ag 2.6.
For O=C(O)Cc1ccc2ccc3ccccc3c2c1 the results were DAX1 inh-1 0.2, hcDAF12 agonist 8.5*, hgDAF-12 ag 1.4, ssDAF-12 act -0.3, LXRb hcDAF ctr 0.0 and hcDAF12 ag 4.9.
Cc1cc(/C=C(\C#N)C(=O)Nc2ccccc2)c(C)n1-c1ccc2c(c1)OCO2 was read as DAX1 inh-1 -1.0, hcDAF12 agonist -2.2, hgDAF-12 ag -1.3, DAX1 inh-2 0.4 and ssDAF-12 act -1.2.
`Cc1cccc(/C(N)=N/OC(=O)c2ccc(F)cc2)c1` gave DAX1 inh-1 2.4, hcDAF12 agonist 7.2*, hgDAF-12 ag 12.6*, DAX1 inh-2 2.9, ssDAF-12 act 0.8, LXRb hcDAF ctr 0.7 and hcDAF12 ag 3.4.
`COc1ccc(NC(=O)c2c(Cl)nc3ccccn23)cc1` gave DAX1 inh-1 0.7, hcDAF12 agonist -0.6, hgDAF-12 ag 1.1, DAX1 inh-2 -0.9 and ssDAF-12 act -1.5.
Screening O=C(NC(=S)Nc1nc2ccccc2s1)c1ccco1 returned DAX1 inh-1 1.9, hcDAF12 agonist 10.9*, hgDAF-12 ag 13.2*, DAX1 inh-2 3.4, ssDAF-12 act 2.2*, LXRb hcDAF ctr 0.9 and hcDAF12 ag 12.1*.
For CCC(=O)N=c1sc2c(OC)ccc(OC)c2n1C the results were DAX1 inh-1 1.1, hcDAF12 agonist 0.7, hgDAF-12 ag -0.8, DAX1 inh-2 0.1 and ssDAF-12 act -1.0.
`Cc1ccc(C(=O)Oc2oc(-c3ccccc3)nc2C=Nc2ccc(N(C)C)cc2)cc1` gave DAX1 inh-1 2.2, hcDAF12 agonist 8.1*, hgDAF-12 ag 12.4*, DAX1 inh-2 2.1, ssDAF-12 act 1.8*, LXRb hcDAF ctr 0.3 and hcDAF12 ag 1.5.
For Nc1c(-c2ccccc2)n[nH]c1-c1ccccc1 the results were DAX1 inh-1 1.0, hcDAF12 agonist 7.0*, hgDAF-12 ag 8.1, DAX1 inh-2 -0.5, ssDAF-12 act -0.7, LXRb hcDAF ctr 0.7 and hcDAF12 ag 7.7*.
`O=C1c2ccccc2S(=O)(=O)N1CC1CC(c2ccccc2)=NO1` (configuration not stated) gave DAX1 inh-1 1.9, hcDAF12 agonist 1.7, hgDAF-12 ag 7.8, DAX1 inh-2 1.6 and ssDAF-12 act -0.8.
`CCN1C(=O)/C(=C2\SC(N3CCOCC3)=NC2=O)c2ccccc21` gave DAX1 inh-1 -0.3, hcDAF12 agonist -1.0, hgDAF-12 ag 0.7, DAX1 inh-2 -0.2 and ssDAF-12 act -0.5.
O=C(CCc1nc2ccccc2c(=O)[nH]1)Nc1ccc(F)c([N+](=O)[O-])c1 was read as DAX1 inh-1 1.4, hcDAF12 agonist -0.4, hgDAF-12 ag -1.0, DAX1 inh-2 -0.4 and ssDAF-12 act -1.8.
`Oc1ccccc1-c1nc2c3ccccc3c3ccccc3c2[nH]1` gave DAX1 inh-1 -1.0, hcDAF12 agonist 7.5*, hgDAF-12 ag 3.6, DAX1 inh-2 2.0, ssDAF-12 act 0.1, LXRb hcDAF ctr -0.1 and hcDAF12 ag 5.2.
Screening CCN(CC)C(=O)N1CCc2ccccc21 returned DAX1 inh-1 -0.8, hcDAF12 agonist 6.7*, hgDAF-12 ag 0.5, DAX1 inh-2 -0.1, ssDAF-12 act -0.4, LXRb hcDAF ctr -0.2 and hcDAF12 ag 3.4.
For COc1ccc(N=CC2=C(O)c3ccccc3C2=O)c(OC)c1 the results were DAX1 inh-1 2.3, hcDAF12 agonist 12.1*, hgDAF-12 ag 9.5, DAX1 inh-2 2.3, ssDAF-12 act 1.6*, LXRb hcDAF ctr 0.5 and hcDAF12 ag 6.8*.

Assay outcomes: PubChem, The Scripps Research Institute Molecular Screening Center
